The labels stand for the following.
B1: ENSMUSG00000058297.560|Spock2|93:97;225:231 (ssRNA)
RNA: GGGAGUUCUACAGUCCGACGAUCGCUUCGAUAUCCGCAUGCUAACCUGGGGGUGCAAAAGGAGAUUCAAGACAUCCGUACCAAGUCAGGCAGAGCUACCCGCUUCUCAGCCCGUGUCCCACUUAAAACCGUCCGAACACAAAUCACUGAGCUUAGAGUUAAACAUUGUGGUCAAGUGCUUGGGUUCCGUCUGUAGAUUUAAGUGCUGACGUUGUAUCUCUCAGUAAUUUUAGAUGUCUUUUAAAAAAUCUGAACAAGUGUUAGACCCCACACACCGUUGGUGGGCACUCAAGCAUCCCGUGGGCUCUUGCGGUCGCACUAGUGUGGAAUUCUCGGGUGUCAAGG
B2: ENSMUSG00000042529.275|Kcnj12 (ssRNA)
RNA: GGGAGUUCUACAGUCCGACGAUCGCUUCGAUAUCCGCAUGCUAUUACCUGCCACUCACCUCUCUAUCUAGUUGUCGAGUCUAGGGAAGGGCAGAGGGUGGGUCCUGGCCACUGGGUGCCACUGUGGGAGCCGGGGCACCUGUCAUUCUUUCUGAGUAGGUGGGCCUGUAUCCAGAGCAGGGUCUAGGGGCUCCUGCUCCCGGCUCAUCUCAGUGGCCUGAAGCAUUCAAAACUCUAGCCAGCCCCAUCCUCCUCCCUGCCAGAAUGGUCCAGUCCCUGGGCCCUGCUGGAGAGCAGCUCAAACCUCUUGCGGUCGCACUAGUGUGGAAUUCUCGGGUGUCAAGG
B3: ENSMUSG00000042529.296|Kcnj12 (ssRNA)
RNA: GGGAGUUCUACAGUCCGACGAUCGCUUCGAUAUCCGCAUGCUAUCCAGAGCAGGGUCUAGGGGCUCCUGCUCCCGGCUCAUCUCAGUGGCCUGAAGCAUUCAAAACUCUAGCCAGCCCCAUCCUCCUCCCUGCCAGAAUGGUCCAGUCCCUGGGCCCUGCUGGAGAGCAGCUCAAACUGCCUUUCAUCUCUGCCAAAGGCAGGCAGAUGCUGUAUUUUCAAAUUCUCCUGCCCUCUUUUCCCCUUUUUCCCUGUAUUUAUUUAUUGCUUGUGCUAAAGACCAAACUAGCCGCCCCCUUUAGUGCUCUUGCGGUCGCACUAGUGUGGAAUUCUCGGGUGUCAAGG
B4: ENSMUSG00000090935.16|Synj2bp (ssRNA)
RNA: GGGAGUUCUACAGUCCGACGAUCGCUUCGAUAUCCGCAUGCUAAUAUGAACGGACGGGUGGAUUAUUUAGUCACGGAGGAAGAGAUCAACCUGACGAGAGGACCUUCGGGUAAAUGGCCAAGAUCUGAAGAACCUGCUGCACCAAGAUGCUGUAGACCUCUUCCGUAAUGCGGGAUGUGCUGUGUCCCUGAGAGUACAGCACAGGUUACCAGUGCAGAAUGGACCUAUAGUACAUCGAGGUGAAGGAGAGCCAAGUGGAGUUCCUGUAGCUAUGGUGCUGCUACCAGUGUUUGCCCUCACCAUCUCUUGCGGUCGCACUAGUGUGGAAUUCUCGGGUGUCAAGG
B5: ENSMUSG00000061578.1096|Ksr2 (ssRNA)
RNA: GGGAGUUCUACAGUCCGACGAUCGCUUCGAUAUCCGCAUGCUAAGAAGGCUGGGGGAGCUUUCAGGGGUGUGGCCAGUUAUGUACAGAUGUGAAGCUGAGGUCUGAAGGAAAUGGAGGAAGUAGGAAGAUCAGACUGGUUGAAUUAGAAGUCUGUCACUCUAGGUGCUAAGUGACCUUGGACCCAGUCAGUUCUUGGAUUUCUGUUGUAGCCCAGGCUAGCCUCGAACCCUUGAUCCUCCUGUUCCUGGUAGAGAAACAGCCACUAAAUGGUGGGAUAGAAUGUGACUGCUCUAUCCCCGAUCCUCUUGCGGUCGCACUAGUGUGGAAUUCUCGGGUGUCAAGG
B6: ENSMUSG00000029636.193|Wasf3 (ssRNA)
RNA: GGGAGUUCUACAGUCCGACGAUCGCUUCGAUAUCCGCAUGCUAAGCCAGUUGCCCGGGCAGAGACCUGACUUCCCCUCUCCUGCCCUGAUCCUUUUUACCAAAUGGCGAUUCCAUAGUCCUGGCUGAGGCAGGGGCUCAAAGUCCAGUGUCUGCUUUGCAAUUCUGGAAGGACAGCUGCUUAUUUAAAUAAGUCUGUGAUAUCCGCAGGCUUGGGUUACAGGGAGGACCUUGCAGAGGGACCAGGACACUGCCUUCCCUUAGGUGCAUUAUUUACGUGGCCUGCAGCUCUUAAUAUCUCUCACCUCUUGCGGUCGCACUAGUGUGGAAUUCUCGGGUGUCAAGG
B7: ENSMUSG00000058297.31|Spock2 (ssRNA)
RNA: GGGAGUUCUACAGUCCGACGAUCGCUUCGAUAUCCGCAUGCUAACUUAGCAAAUGGAUCCGGAAGUCAGUGCGGAGGACCCUGGCUCCAGUGGGGGAGGACUGGGGAGUGUGGCUUGUGUGUAUGUGUGAUAUGAGAUGUGUGUGUAUGAUGUGAGAUGUGAGUGUGUGAUGUGAGAUGUGUGUAUGUGAGAUGUGUGUGUGUGUGUGUGUGUGUGUGAUGUGAGUCACCCAAAGGUCCCUAUGUUAUUGAUUUUCAAAUGCACACUUUCACACACAAGGAUACACUAACAGACCAAAAUCAACUCUUGCGGUCGCACUAGUGUGGAAUUCUCGGGUGUCAAGG
B8: ENSMUSG00000058297.30|Spock2 (ssRNA)
RNA: GGGAGUUCUACAGUCCGACGAUCGCUUCGAUAUCCGCAUGCUACAGGCAACUUAGCAAAUGGAUCCGGAAGUCAGUGCGGAGGACCCUGGCUCCAGUGGGGGAGGACUGGGGAGUGUGGCUUGUGUGUAUGUGUGAUAUGAGAUGUGUGUGUAUGAUGUGAGAUGUGAGUGUGUGAUGUGAGAUGUGUGUAUGUGAGAUGUGUGUGUGUGUGUGUGUGUGUGUGAUGUGAGUCACCCAAAGGUCCCUAUGUUAUUGAUUUUCAAAUGCACACUUUCACACACAAGGAUACACUAACAGACCAACUCUUGCGGUCGCACUAGUGUGGAAUUCUCGGGUGUCAAGG
B9: ENSMUSG00000058297.30|Spock2|71:75;79:92;101:112;126:132;141:150;156:181 (ssRNA)
RNA: GGGAGUUCUACAGUCCGACGAUCGCUUCGAUAUCCGCAUGCUACAGGCAACUUAGCAAAUGGAUCCGGAAGUCAGUGCGGAGGACCCUGGCUCCAGUGGGGGAGGACUGGGGACACACGCUACACACAUACACACAUAUGAGAACACACACAUACAUGUGAGAUGUGACACACACAUGUGAGAACACACAUACUGAGAACACACACACACACACACACACACACAUGUGAGUCACCCAAAGGUCCCUAUGUUAUUGAUUUUCAAAUGCACACUUUCACACACAAGGAUACACUAACAGACCAACUCUUGCGGUCGCACUAGUGUGGAAUUCUCGGGUGUCAAGG

The full ranking holds about 9,900 sequences; the median of “r (bound/input frequency ratio)” is about 0.7, and the highest 2% start at about 6.5. Shown is part of a subset that was picked to be rich in the highest values.

Chain of TDP-43 (Q13148 whole entry): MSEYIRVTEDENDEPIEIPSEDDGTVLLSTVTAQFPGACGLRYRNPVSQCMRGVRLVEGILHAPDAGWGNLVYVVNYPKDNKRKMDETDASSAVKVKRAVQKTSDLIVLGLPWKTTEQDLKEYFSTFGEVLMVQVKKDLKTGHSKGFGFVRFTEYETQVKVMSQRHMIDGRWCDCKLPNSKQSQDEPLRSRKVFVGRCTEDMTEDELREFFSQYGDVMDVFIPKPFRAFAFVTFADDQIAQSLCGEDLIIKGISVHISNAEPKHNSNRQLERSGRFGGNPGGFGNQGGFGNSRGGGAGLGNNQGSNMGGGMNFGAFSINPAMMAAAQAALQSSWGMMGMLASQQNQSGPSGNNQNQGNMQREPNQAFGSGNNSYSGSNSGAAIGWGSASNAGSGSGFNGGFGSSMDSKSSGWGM

This assay addresses TDP-43 (Homo sapiens, UniProt Q13148 1-414). Kind of assay: RNA Bind-n-Seq with designed 260-mer pool; 25 mM Tris-HCl, 150 mM KCl, 3 mM MgCl2, BSA (printed 500 mg/mL), 20 units/mL SUPERase IN; pH not stated; 500 nM RNA pool, 1 h, 4 C; TDP-43 5, 50, 500 nM; high values mean tight binding. The conditions noted are these: protein: recombinant; tags: SBP (GST cleaved off with PreScission; pGEX-GST-SBP). The method in brief: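 An in vitro-transcribed pool of 260-nt 3′ UTR oligos (500 nM) was incubated for 1 h at 4 °C with recombinant SBP-tagged TDP-43 at 5, 50 or 500 nM held on streptavidin beads. The buffer contained 25 mM Tris-HCl, 150 mM KCl, 3 mM MgCl2, BSA and SUPERase IN. Biotin-eluted bound RNA was sequenced, and binding, R, is each oligo's normalized read abundance in the bound sample over that in input.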
On to B1, for which the binding signal is 0.189 R (bound/input frequency ratio). Consider B2, for which the binding signal is 0.367 R (bound/input frequency ratio). With B3 the figure was 1.65 R (bound/input frequency ratio); with B4, 0.983 R (bound/input frequency ratio). For B5, the binding signal is 2.29 R (bound/input frequency ratio). Turning to B6, the binding signal was 0.437 R (bound/input frequency ratio). B7: the binding signal is 8.63 R (bound/input frequency ratio). For the molecule B8, the binding signal is 8.87 R (bound/input frequency ratio). In the case of B9, the binding signal was 2.07 R (bound/input frequency ratio).
